Giardia killer – Small Molecules that selectively kill Giardia lamblia: qHTS; Giardia lamblia trophozoite viability; activity change, % at 7.66 µM, hits read low; 340,000 compounds, 0.15% hits; in the data active means activity change below about -80%; inconclusive means between about -30% and that limit;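 further: parasites exposed to compound for two days anaerobically before the ATP read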
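Giardia trophozoites, 100 cells per well, were exposed to compounds for 48 hrs at 37 deg C under anaerobic conditions; viability was then read as ATP content by bioluminescence after 15-30 min at room temperature.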
IL-1B inflam inh – qHTS for Inhibitors of Inflammasome Signaling: IL-1-beta AlphaLISA Primary Screen; THP-1 LPS/ATP IL-1B secretion, AlphaLISA, 16 h; hits give low values; activity change, % at 57.5 µM; 360,000 compounds, 4.7% hits; AID 743279, 2014; in the data active means activity change below about -50%; inconclusive means mostly about -30% to -49%
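THP-1 cells pretreated 1 hr with compounds (up to 57.5 uM final), then stimulated with LPS (250 ng/mL final) plus ATP (1.25 mM final); secreted IL-1B measured by AlphaLISA after 16 hr, decreased signal indicating inhibition.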
DT40 TDP1 no CPT – qHTS for Inhibitors of human tyrosyl-DNA phosphodiesterase 1 (TDP1): qHTS in cells in absence of CPT | DT40 Tdp1-/- hTDP1 cells, no CPT, ATP luminescence, 48 h | Potency, µM (titrated, usually from 46.2 µM), inactives show top-dose activity change, negative = growth inhibition, usual class: inhibitors | 420,000 compounds, 15% hits; further: potency means the concentration at half of the fitted maximal effect; nearly all actives have a fitted effect of over 55% in size
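Luminescent ATP content (CellTiter-Glo) served as the growth readout. Knockout chicken DT40 cells expressing human TDP1 were exposed to compounds without camptothecin for a minimum 48 hr at 37 °C.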
TDP1 inh – qHTS Assay for Inhibitors of Tyrosyl-DNA Phosphodiesterase (TDP1). 350,000 compounds, 0.28% hits. recombinant TDP1, AlphaScreen DNA substrate cleavage. AID 485290, 2010. Tyrosyl-DNA phosphodiesterase 1 (Homo sapiens), Q9NUW8. Potency, µM (highest dose often 130 µM), inactives show at the top dose activity change, negative = inhibition, hits mostly inhibitors; further: potency means the concentration at half of the fitted maximal effect; nearly all actives have a fitted effect of over 40% in size
Target sequence (Q9NUW8 whole entry, looked up): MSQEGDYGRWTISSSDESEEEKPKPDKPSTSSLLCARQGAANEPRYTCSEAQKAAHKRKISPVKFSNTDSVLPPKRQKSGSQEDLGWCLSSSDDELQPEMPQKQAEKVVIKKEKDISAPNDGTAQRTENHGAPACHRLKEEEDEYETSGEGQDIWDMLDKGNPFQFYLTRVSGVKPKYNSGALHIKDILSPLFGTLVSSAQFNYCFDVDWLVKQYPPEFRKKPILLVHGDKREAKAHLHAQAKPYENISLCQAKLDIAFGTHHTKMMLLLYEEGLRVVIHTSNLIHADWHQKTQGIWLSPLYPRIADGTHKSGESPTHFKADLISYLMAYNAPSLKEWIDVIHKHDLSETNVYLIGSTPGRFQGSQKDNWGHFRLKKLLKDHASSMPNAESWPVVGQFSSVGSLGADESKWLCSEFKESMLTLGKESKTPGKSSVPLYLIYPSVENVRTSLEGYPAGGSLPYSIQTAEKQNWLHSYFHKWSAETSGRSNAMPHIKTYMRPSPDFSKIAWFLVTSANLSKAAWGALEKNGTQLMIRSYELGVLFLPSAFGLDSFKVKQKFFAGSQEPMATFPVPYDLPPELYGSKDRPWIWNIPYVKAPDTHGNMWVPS
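Steps: enzyme plus compound, 15 min RT; add biotin/phosphotyrosine-FITC oligonucleotide (15 nM final), react 5 min; add donor/acceptor beads (10 ug/ml final), 10 min; read AlphaScreen. Tdp1 at 1 nM final.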
TDP1 cell CPT – qHTS for Inhibitors of human tyrosyl-DNA phosphodiesterase 1 (TDP1): qHTS in cells in presence of CPT. chicken DT40 Tdp1-/-;hTDP1 cells + 20 nM CPT, ATP luminescence, 48 h. Potency, µM (titrated, usually from 46.2 µM), for inactives: top-dose activity change, negative = growth inhibition, usual class: inhibitors. 420,000 compounds, 12% hits. AID 686979, 2013; further: potency means the concentration at half of the fitted maximal effect; nearly all actives have a fitted effect of over 55% in size
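Chicken DT40 Tdp1-/- cells stably complemented with human TDP1 were seeded at 400 cells/well in medium containing 20 nM camptothecin, exposed to pin-transferred compounds, and grown at 37 °C for at least 48 hr. Viability was read as ATP luminescence.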
ELG1 DNA repair – qHTS screen for small molecules that inhibit ELG1-dependent DNA repair in human embryonic kidney (HEK293T) cells expressing luciferase-tagged ELG1. AID 504467, 2011. Potency, µM (highest dose often 46.1 µM), without a hit: top-dose activity change, negative = inhibition, actives largely listed as inhibitors. 330,000 compounds, 2.3% hits. HEK293T ELG1-luciferase reporter, luminescence, 16 h; DNA damage induced by 5-fluorouridine; further: potency means the concentration at half of the fitted maximal effect; nearly all actives have a fitted effect of over 55% in size
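Step one: seed 2,000 cells per well. Step two: pin-transfer compound or DMSO alongside 5-fluorouridine. Step three: incubate 16 hr, 37 °C, 5% CO2. Step four: add ONE-Glo, wait 30 min, read luminescence.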
Starred values were filed as active, the others as inactive; ? = inconclusive; nt = not tested or not shown; [ ] = dose if it differs, or a comment. Only some compounds are listed: those with a hit (about 19% of all), similar ones and a draw of the others. Unless noted, the call rests on the fitted dose curve; in most records, active means well fitted curve in the direction sought with a large enough effect; inconclusive means small, poorly fitted or top-dose-only effect, or another doubt; inactive means no such curve, though single readings can be large; an effect the other way counts as inactive or inconclusive. On the % scale 0 is the no-effect control and ±100 the full control effect.

SMILES	Giardia killer	IL-1B inflam inh	DT40 TDP1 no CPT	TDP1 inh	TDP1 cell CPT	ELG1 DNA repair
COC(=O)[C@H](CCSC)NC(=O)C/C=C\[C@@H](C)[C@@H](CO)OC	nt	nt	nt	4%[21 µM]	nt	nt
COc1ccc(C2(C)NC(=O)N(CC(=O)Nc3c(C)n(C)n(-c4ccccc4)c3=O)C2=O)cc1 (stereo not given)	-16	26	4%	-3%	15%	?
Cc1ccc2c(c1)c1c(c(=O)n(-c3ccccc3C)c(=O)n1CC(=O)NCC1CCCO1)n2C (stereo not given)	-2	-24	?	-5%	?	-8%
CC(C)(C)c1ccc(C(=O)O/N=C(\N)Cc2cccs2)cc1	nt	3	?	nt	?	nt
O=C(CCl)Nc1cccc(S(=O)(=O)N2CCCCCC2)c1	3	-102*	5.2µM*	11%	4.1µM*	?
CC(C)(C)OC(=O)C[C@H]1C/C=C\C[C@H](CC(=O)N[C@@H](CO)Cc2ccccc2)C(=O)N[C@H](C(C)(C)C)COC1=O	21	-22	?	0%	?	-13%
N#C/C(=C\c1cccs1)C(=O)c1ccccc1Cl	16	-98*	16µM*	6%	29µM*	?
S=C(NCCCN1CCOCC1)N1CCN(c2cccc(Cl)c2)CC1	0	?	18µM*	nt	?	-12%
CC1(C)CCC[C@@](C)([C@H]2CC[C@]3(C)[C@@H]2[C@H](O)C[C@@H]2[C@@]4(C)CC[C@H](O)C(C)(C)[C@@H]4[C@@H](O)C[C@]23C)O1	nt	nt	nt	8%	nt	nt
Cc1ncc2c(c1CNC(=O)c1ccccc1F)CCN(C(=O)c1csc(-c3cccs3)n1)C2	nt	nt	?	nt	4%[9.04 µM]	nt
Nc1ncnc2c1C(c1ccccc1)c1c(ccc3ccccc13)O2 (stereo not given)	-27	nt	nt	4%	nt	-29%
O=C(c1ccccc1)c1ccc(C(=O)N2CCN(c3ccc(O)cc3)CC2)cc1	4	-5	-30%	5%	-27%	?
O=C(c1cccnc1)N1N=C(C2CC2)CC1(O)C(F)(F)F (stereo not given)	-6	-7	?	-3%	-18%	6%
Cc1cc(C)c2ccc3c(C)c(C)nc3c2[nH]1	-9	-1	21µM*	9%	?	?
CCc1ccc(NC(=O)c2sc(-n3nc(C)c(Cc4ccc5c(c4)OCO5)c3C)nc2C)cc1	nt	nt	-20%	?	-3%	nt
Cc1ccc(C(=O)Nc2ccc3nc(N4CCCCC4)cc(C)c3c2)cc1F	nt	nt	23µM*	-3%	?	nt
O=C(NC1CCCC1)C(c1ccc(F)cc1)N(Cc1ccc(Cl)cc1)C(=O)CCl (stereo not given)	-13	-102*	4.1µM*	3%	3.3µM*	2%
CC1=C(C(=O)OCC2CCCO2)C(c2ccc(C)cc2)C2=C(CC(C)(C)CC2=O)N1 (stereo not given)	-4	-8	0%	6%	-11%	?
O=C(CN1CCN(CC(=O)Nc2ccccc2Cc2ccccc2)CC1)Nc1ccccc1Cl	?	16	12µM*	7%	10µM*	26µM*
Cc1ccc(/C=C/C(=O)c2c(C)nc3ccccn23)cc1	-10	-95*	16µM*	-2%	16µM*	?
CCN(CC)CCCCN1c2ccccc2Sc2ccccc21	15	-70*	21µM*	nt	21µM*	1%
O=C(COCc1cc(-c2cccs2)on1)N1CCN(c2cccc(Cl)c2)CC1	nt	nt	12µM*	5%	23µM*	nt
COc1ccc(-c2oc3ccc(-c4ccc5c(c4)OCO5)cc3c2C#CC2(O)CCCCC2)cc1	3	13	?	nt	?	nt
CCCCCCCn1ccc(=N)cc1	-29	?	0.52µM*	5%	0.52µM*	?
Cc1onc(-c2c(F)cccc2Cl)c1C(N)=S	-9	-23	-19%	3%	-7%	-3%
SMILES	Giardia killer	IL-1B inflam inh	DT40 TDP1 no CPT	TDP1 inh	TDP1 cell CPT	ELG1 DNA repair
COc1ccc(CNC(=O)CN2C(=O)c3cccnc3Oc3ccc(C)cc32)cc1	nt	nt	?	9%	?	nt
COc1ccc(NC(=O)c2oc3ccccc3c2NC(=O)C2CCCO2)cc1OC (stereo not given)	29	0	18µM*	1%	?	?
[N-]=[N+]=NC(c1ccccc1)C(NC(=O)c1cc(C(F)(F)F)cc(C(F)(F)F)c1)c1ccccc1 (stereo not given)	nt	12	23µM*	nt	?	nt
COc1ccc(OC)c(NS(=O)(=O)c2ccc(Br)s2)c1	nt	nt	18µM*	-1%	16µM*	?
COc1cc(C2C3=C(COC3=O)Oc3cc4c(cc32)OCO4)cc(OC)c1O (stereo not given)	6	15	0.65µM*	nt	0.15µM*	nt
CCN(CC)CCn1c2ccccc2c2nc3ccc([N+](=O)[O-])cc3cc21	3	-16	4.6µM*	nt	8.2µM*	?
CCOC(=O)c1c(NC(=O)CSc2cn(CCNC(=O)c3ccccc3OC)c3ccccc23)sc2c1CCC2	nt	nt	?	5%	?	nt
Cn1c(CN2CCCCC2)nc2cc(NC(=O)c3cccc(Br)c3)ccc21	-4	-78*	?	5%	?	?
CCOc1ccc(NS(=O)(=O)c2ccc(C(=O)NCC(c3ccc(OC)cc3)N3CCCC3)cc2)cc1 (stereo not given)	-3	0	13µM*	2%	?	12%
COc1ccc(C(=O)Nc2ccc3nc(N4CCCCC4)cc(C)c3c2)c(OC)c1	nt	nt	?	-3%	-24%	-21%
Cc1cc(C)c2c(CC(=O)N3CCN(c4cccc(Cl)c4)CC3)coc2c1	nt	nt	?	2%	?	nt
C=CCOC(=O)N[C@H](/C(C(=O)OC)=C(\C)NCc1ccccc1)c1cccc(F)c1	nt	nt	nt	-1%	nt	nt
Cc1ccc(C)c(S(=O)(=O)NCCc2csc(-c3ccc(Cl)cc3)n2)c1	nt	nt	16µM*	1%	29µM*	nt
COc1ccc(Nc2ncnc3c2cnn3Cc2ccccc2)cc1	11	-54*	?	0%	?	-24%
CC(=O)N(Cc1cc2ccc(C)c(C)c2n2nnnc12)C1CCCC1	nt	nt	nt	6%	nt	?
O=C(c1ccccc1)N1CCN(c2nc3ccc([N+](=O)[O-])cc3s2)CC1	-11	-2	5.2µM*	-1%	6.5µM*	-18%
COc1ccc(-n2c(C)c(C)c3c(N)ncnc32)cc1	1	4	?	7%	?	10µM*

Screens as filed in PubChem.
